PubChem BioAssay AID485317 (Broad Institute, 2010)
Among all 290,000 compounds or so, about 11,000 (3.8%) were called active.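 Rule for the calls: active = mean replicate inhibition above about 79%, with every replicate also reaching it (limit read from the data); inconclusive = only one of the two criteria met; inactive = mean below limit and not every replicate reaching it.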 Many of the other results were omitted from the sample, so actives are more common in it than they were.

Biological target: FAD-linked sulfhydryl oxidase ALR (Homo sapiens) (UniProt P55789)
Sequence (P55789 whole entry, looked up): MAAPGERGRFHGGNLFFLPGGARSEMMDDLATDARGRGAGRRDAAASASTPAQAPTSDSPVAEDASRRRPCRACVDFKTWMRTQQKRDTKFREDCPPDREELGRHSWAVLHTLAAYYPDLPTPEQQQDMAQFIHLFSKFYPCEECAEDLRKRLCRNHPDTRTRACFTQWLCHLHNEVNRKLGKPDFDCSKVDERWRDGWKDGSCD
Assay: inhibitors of human ALR sulfhydryl oxidase, primary screen, biochemical, H2O2 detection, HRP-luminol luminescence, single point (AID 485317)
Conditions: purified ALR, DTT oxidation, stronger effect = higher value, concentration not given here

Structure (SMILES)	inhibition
NS(=O)(=O)c1ccc(CNC(=O)c2cccc(S(=O)(=O)N3CCc4ccccc43)c2)cc1	-5.92% (inactive)
CCOc1ncccc1C(=O)OCC(=O)c1c[nH]c2ccccc12	16.6% (inactive)
O=C(COC(=O)CCOc1ccccc1)Nc1cc(S(=O)(=O)N2CCCCC2)ccc1Cl	4.02% (inactive)
CC(=O)Nc1ccc(S(=O)(=O)Nc2nc(-c3ccc(C(C)(C)C)cc3)cs2)cc1	14.9% (inactive)
CCN(CC(=O)Nc1ccccc1OC)C(=O)CC1CC2CCC1C2 (stereo unspecified)	1.64% (inactive)
COC(=O)c1ccc(CSc2nncn2N)cc1	-17.1% (inactive)
C=CCn1c(SCc2cccc(F)c2)nc2cc(C(=O)N3CCC(C(N)=O)CC3)ccc2c1=O	82.8% (active)
COc1ccc(NS(=O)(=O)c2cc(NC(=O)c3ccc(S(=O)(=O)N(C)C)cc3)ccc2N2CCOCC2)cc1	0.706% (inactive)
O=C(NNC(=S)Nc1ccc(Br)cc1Cl)c1ccco1	82.2% (active)
Cc1cc(NC(=O)CSc2nc3ccccc3n2CC(C)C)no1	-5.8% (inactive)
CN1C(=O)c2cccc3c(N)ccc(c23)C1=O	-15.1% (inactive)
Cc1ccc(NS(=O)(=O)c2ccc(C(C)C)cc2)cc1S(=O)(=O)N1CCOCC1	4.5% (inactive)
CCS(=O)(=O)N1Cc2ccccc2CC1C(=O)Nc1ccc(OC)cc1OC (stereo unspecified)	-16.1% (inactive)
COC(=O)c1cccc(NC(=O)CSc2nc(C)cc(=O)[nH]2)c1	98.5% (active)
O=C(CN1C(=O)c2ccccc2S1(=O)=O)NC1CCCCC1	-2.86% (inactive)
COCCN(CCOC)S(=O)(=O)NC[C@H]1O[C@@H](n2cnc3c(N)ncnc32)[C@H](O)[C@@H]1O	2.26% (inactive)
O=C(CSCc1ccc([N+](=O)[O-])cc1)Nc1cccc(C(=O)Nc2ccccc2C(=O)O)c1	99% (active)
COc1ccccc1C(=O)NC(=O)COC(=O)c1ccco1	-0.0405% (inactive)
CCC(CO)Oc1cc(NC(=O)c2ccc(Cl)cc2)c2ncn(C(C)C)c2c1 (stereo unspecified)	-2.2% (inactive)
CCC1CCC/C1=N\NC(=O)c1ccc(Cl)cc1 (stereo unspecified)	-14.7% (inactive)
CC(=O)Nc1ccc(C(=O)NNC(=O)CCCCC(=O)NNC(=O)c2ccc(NC(C)=O)cc2)cc1	-0.231% (inactive)
O=C1CCCC(O)=C1N=Nc1ccc(S(=O)(=O)N2CCOCC2)cc1	-10.4% (inactive)
CSCC[C@H](NC(=O)N1CCn2c1nc1ccccc12)C(=O)NCc1ccc2c(c1)OCO2	-4.75% (inactive)

Structure (SMILES)	inhibition
Cc1sc2ncnc(N3CCC(C(=O)Nc4nc5ccc(Cl)cc5s4)CC3)c2c1C	-1.15% (inactive)
CCCCc1ccc(NS(=O)(=O)c2cccc(C(=O)N3CCCN(C)CC3)c2)cc1	-4.55% (inactive)
Cc1cc(C(=O)O)ccc1[N+](=O)[O-]	-8.6% (inactive)
CC(NC(=O)c1ccccc1F)c1cccc2ccccc12 (stereo unspecified)	-16.5% (inactive)
O=S(=O)(c1cccc(-c2nnc3n2CCCCC3)c1)N1CCOCC1	-3.91% (inactive)
COc1cccc2sc(Nc3nc(C)c(C(C)=O)s3)nc12	32.7% (inactive)
CC(C)(C)Cc1nnc(NC(=O)c2cc(-c3ccccc3)nc3ccccc23)s1	3.63% (inactive)
Cc1cccc2c(=O)n3c(nc12)CCCCC3	-3.58% (inactive)
C=CCn1c(CSc2nc3ccccc3s2)nnc1SCC(=O)NCc1ccco1	60.8% (inactive)
O=C(COc1ccccc1)N1CCN=C1SCc1cccc(F)c1	15.7% (inactive)
CCCC(O)(c1ccc(OC)cc1)C(CN(C)C)c1ccccc1 (stereo unspecified)	98.6% (active)
CCOC(=O)CCCCCC(=O)Nc1ccc2c(c1)CC(=O)N([C@@H](C)CO)C[C@H](C)[C@@H](CN(C)Cc1ccccc1)O2	-2.17% (inactive)
CC1(C)CC(=O)C=C(c2ccc(Cl)c(C(F)(F)F)c2)C1	3.75% (inactive)
Cc1cccc(N2CCN(C(=O)C3CCN(S(=O)(=O)c4cnc[nH]4)CC3)CC2)c1C	0.188% (inactive)
CC[C@@H]1Cc2cc(O)ccc2C2=C1c1ccc(O)cc1C[C@H]2CC	97.9% (active)
Cc1ccccc1N1CCN(CCCOc2ccc3c(C)cc(=O)oc3c2)CC1	-0.584% (inactive)
CC(CCc1ccccc1)NC(=O)c1ccc(Br)o1 (stereo unspecified)	-19.9% (inactive)
Fc1ccc(N2CCN(Cc3cnc(Oc4ccc(Br)cc4)s3)CC2)cc1	1.01% (inactive)
CC(=O)Nn1cc2c(=O)n(C)c(=O)n(C)c2c1	-9.4% (inactive)
O=C(NCCCN1CCOCC1)c1ccccc1NS(=O)(=O)c1ccc(Br)cc1	-9.12% (inactive)
COCC(=O)N=Nc1c(O)[nH]c2ccccc12	-3.07% (inactive)
COc1ccc(S(=O)(=O)N2CCN(CC(=O)NCC3(N4CCOCC4)CCCCC3)CC2)cc1	-0.676% (inactive)
CC(C)c1c(C(=O)N/N=C/c2ccc(-c3ccccc3)cc2)nnn1-c1nonc1N	-10.7% (inactive)

Structure (SMILES)	inhibition
COc1cc(OC)cc(-c2c(C#Cc3ccsc3)c3cc(-c4ccc(SC)cc4)ccc3n2C)c1	-4.93% (inactive)
COc1ccccc1N1CCN(C(=O)C2Cc3ccccc3CN2C(=O)c2ccco2)CC1 (stereo unspecified)	19.8% (inactive)
S=c1[nH]nc(NCCc2ccccc2)s1	95.1% (active)
O=C(Nc1ccccc1N1CCCC1)c1ccc2ccccc2c1	77% (active)
COc1ccc(Cn2c(=S)[nH]c3cc(C(=O)N4CCCCC4)ccc3c2=O)cc1	9.27% (inactive)
O=C(COC(=O)CSc1ccccc1)Nc1ccc(F)cc1F	0.233% (inactive)
O=C(Nc1cccc(F)c1)NC1CCCCCCC1	43.5% (inactive)
Cc1[nH]c2ccccc2c1C(=O)C(C)Sc1nnc(C2CC2)o1 (stereo unspecified)	-3.37% (inactive)
O=C(NCCCN1CCCC1=O)c1ccc(S(=O)(=O)Nc2ccccc2)cc1	-9.87% (inactive)
COc1ccc(-c2csc(Nc3ccccn3)n2)cc1	32.2% (inactive)
C#CCN(N(C)c1ncc(C(F)(F)F)cc1Cl)S(=O)(=O)c1ccc2ccccc2c1	89.2% (active)
Oc1ccc(/C=N/NC2=NCCCCC2)c(O)c1	81.4% (active)
CCOC(=O)[C@H]1[C@H]2COc3cc(OC)ccc3[C@@H]2N2C(=O)CN(Cc3ccc(Cl)cc3)C(=O)[C@@]12C	-2.14% (inactive)
CC(OC(=O)CNC(=O)c1ccco1)C(=O)Nc1ccc(Cl)cn1 (stereo unspecified)	-1.13% (inactive)
COc1ccc2[nH]c(C(=O)N/N=C/c3cc(OC)c(OC)c(OC)c3)cc2c1	90.9% (active)
Cc1ccc(F)cc1NC(=O)CSCc1c(C)noc1C	9.91% (inactive)
CC(NC(=O)COC(=O)CCC(=O)c1ccc(Cl)cc1)c1ccccc1 (stereo unspecified)	-2.75% (inactive)
CC(=O)c1nn(-c2ccc(C)cc2)cc1C(=O)c1cccc(Br)c1	-13.6% (inactive)
Cc1ccc(S(=O)(=O)NC(C)C(=O)NCc2ccc(Cl)cc2)cc1 (stereo unspecified)	10.6% (inactive)
CCCN(CC(=O)NC(=O)NC1CCCCC1)CC(=O)Nc1cc(Cl)ccc1Cl	-2.78% (inactive)
COc1ccccc1CNS(=O)(=O)c1cc2c3c(c1)CCC(=O)N3CCC2	-0.847% (inactive)
O=C(CCc1ccccc1F)N1CCN(c2ccccc2)CC1	88% (active)
Cc1ccc(CNS(=O)(=O)CCNC(=O)c2ccccc2)cc1	0.449% (inactive)

Structure (SMILES)	inhibition
COc1ccc(-c2n[nH]c(C)c2-c2ccccc2OC)c(O)c1	94.9% (active)
COc1ccc(NS(=O)(=O)c2ccc(NC(C)=O)cc2)cc1OC	-18.8% (inactive)
O=C(Nc1ncccc1O)c1ccc(S(=O)(=O)N2CCCCCC2)cc1	-12.4% (inactive)
O=C(COc1ccc2c3c(c(=O)oc2c1)CCCC3)NCC(O)c1ccccc1 (stereo unspecified)	-0.0443% (inactive)
COC(=O)c1ccc(COc2ccc(/C=C/C(=O)c3ccc(OC)c(CSCC(=O)O)c3)cc2OC)cc1	99.4% (active)
CCCCSc1[nH]c(=O)c(C(=O)OCC)cc1C#N	90% (active)
O=C(NC(=S)Nc1ccc(NC(=O)c2cccs2)cc1)c1ccc([N+](=O)[O-])cc1	-3.61% (inactive)
CCN(CC)c1ccc(/C=N/Nc2nc(C)cc(=O)[nH]2)cc1	99.1% (active)
CSC1=NCCN1C(=O)Cc1cccc2ccccc12	-43.6% (inactive)
COc1ccc(CNCCCO)cc1OC	1.87% (inactive)
O=C(Nc1ccc(N2CCCCC2)cc1)c1cc(S(=O)(=O)N2CCOCC2)ccc1F	40.2% (inactive)
O=C(COc1ccccc1F)NNC(=O)c1cc(Br)ccc1Cl	-9.96% (inactive)
C=CCC(Nc1ccccc1)c1cccc(OC)c1OC (stereo unspecified)	98.9% (active)
Cc1ccc(S(=O)(=O)N2CCN(C(=O)COC(=O)CNC(=O)c3ccc(C(C)(C)C)cc3)CC2)c(C)c1	-8.74% (inactive)
Cn1c(SCC(=O)Nc2cccc(O)c2)nnc1-c1ccc(S(=O)(=O)N2CCOCC2)cc1	16.7% (inactive)
COc1ccc(-c2nc(CS(=O)CC(=O)NCc3cccnc3)c(C)o2)cc1OC (stereo unspecified)	99.2% (active)
CCN(C[C@H]1N[C@@](CC)(C(=O)OC)[C@H]2C(=O)N(C)C(=O)[C@@H]12)C(=O)Nc1ccc(F)cc1	0.784% (inactive)
Cc1c(C(=O)OCC(=O)N2CCCC2=O)oc2ccccc12	-37.2% (inactive)
Cc1ccc(CNC(=O)c2ccc3c(c2)S(=O)(=O)c2ccccc2C3=O)cc1	-10.2% (inactive)
COCCn1c(C)cc(C(=O)CN2c3cccc4cccc(c34)S2(=O)=O)c1C	-28.9% (inactive)
Cc1ccc(SC(=O)COc2ccc(C)c(C)c2)cc1	98.5% (active)
CC(Sc1cccc[n+]1[O-])C(=O)Nc1cccc(S(=O)(=O)N2CCOCC2)c1 (stereo unspecified)	96.9% (active)
